Reference: the supplement of paper PMC7866885, “A novel bicyclic 2,4-diaminopyrimidine inhibitor of Streptococcus suis dihydrofolate reductase” (PeerJ, 2021)
± gives the standard deviation.

tested on: Streptococcus suis HE06; assay: percent growth relative to DMSO control; higher = less growth inhibition; conditions: 10 µM; incubation time 18 h
Protocol: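 CLSI broth microdilution: 5x10^4 CFU of Streptococcus suis (strain P1/7 or HE06) incubated with 10 µM Pathogen Box compound in cation-adjusted Mueller Hinton broth, 37 °C, 5% CO2, 18 h. Growth read as OD600 and expressed as percent of the DMSO-treated control (100%); mean ± SD of three independent experiments.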

Row | SMILES | percent growth [%]
1 | C[C@H](C(N)=O)N1CCCC[C@H]1c1ccc(OCc2cccc(F)c2)cc1 | 85.5 ± 23
2 | COc1ccc(N(CCc2cccc(C)n2)C(C)=O)cc1 | 112 ± 54
3 | COc1ccccc1OCCCCn1c(C2CC2)nc2ccccc21 | 102.6 ± 0.9
4 | Cc1cc(NCCc2ccccc2)nc(NC(=N)Nc2ccc(Cl)cc2)n1 | 148 ± 68
5 | NC(CC(=O)c1ccc(Cl)cc1Cl)C(Cl)(Cl)Cl (stereo not drawn) | 58.8 ± 39
6 | O=C(Nc1nc(-c2ccccn2)cs1)c1cncn1-c1ccccc1 | 13.4 ± 19
7 | O=C(OCc1ccccc1)N1CCC(c2cc(-c3ccncc3)c(-c3ccc(F)cc3)[nH]2)CC1 | 126 ± 61
8 | FC(F)(F)c1cnc(Sc2nnc(-c3ccncc3)o2)c(Cl)c1 | 94.8 ± 27
9 | FC(F)(F)c1cc(NCCc2ccccc2)nc(-c2ccccn2)n1 | 1.92 ± 3.3
10 | CCOc1ccc(OCC(=O)Nc2cc(C)cc(C)c2)cc1 | 96.3 ± 4.6
11 | Nc1ncnc2c1c(-c1cnc3ccccc3c1)nn2CC1CCNCC1 | 94.9 ± 5.4
12 | CC(C)(C)n1nc(Cc2cccc3ccccc23)c2c(N)ncnc21 | 90.1 ± 3.1
13 | O=C(Nc1nnc(-c2ccc(Cl)cc2)o1)c1cccc(C(F)(F)F)c1 | 0
14 | CC[C@@H]([C@H](C)O)n1ncn(-c2ccc(N3CCN(c4ccc(OC[C@@H]5CO[C@@](Cn6cncn6)(c6ccc(F)cc6F)C5)cc4)CC3)cc2)c1=O | 76.2 ± 4.8
15 | CCOc1ccccc1C(=O)Nc1cccc(-c2nc3ncccn3c2C)c1 | 88.1 ± 24
16 | N#Cc1ccc(-c2ccc(OCC(N)=O)cc2)cc1 | 91.4 ± 11
17 | Cc1nn2c(=O)c3c([nH]c2c1-c1ccc(Cl)cc1)CCCC3 | 0.386 ± 8.7
18 | NCCN(C(=O)c1ccc(Cl)cc1Cl)c1ccc(OCc2ccc(Cl)cc2)cc1 | 68.3 ± 61
19 | CCc1nc2ccc(Cl)cn2c1C(=O)NCc1ccc(N2CCC(c3ccc(OC(F)(F)F)cc3)CC2)cc1 | 89.9 ± 15

Row | SMILES | percent growth [%]
20 | COCC(C)NC(=O)CSc1ncnc2sc(-c3ccccc3)cc12 (stereo not drawn) | 95.4 ± 33
21 | CCCCOC(=O)Nc1cc2nc(C3CCCCC3)[nH]c2cc1N1CCCC1 | 29.6 ± 40
22 | CO[C@@H](C(=O)N1Cc2[nH]nc(NC(=O)c3ccc(N4CCN(C)CC4)cc3)c2C1)c1ccccc1 | 82.9 ± 11
23 | O=[N+]([O-])c1cn2c(n1)OC[C@@H](OCc1ccc(OC(F)(F)F)cc1)C2 | 110 ± 13
24 | CS(=O)(=O)c1cccc(-c2cnc3[nH]cc(-c4ccc(CCC(=O)O)cc4)c3c2)c1 | 68.7 ± 5.5
25 | O=C(C1CCCCC1)N1CC(=O)N2CCc3ccccc3C2C1 (stereo not drawn) | 79.3 ± 24
26 | OCc1ccc(-c2cncc(Nc3cccc(Cl)c3)c2)cc1 | 88 ± 13
27 | CCc1cc(=O)n(C)c(SC(C)C(=O)Nc2ccc(F)cc2)n1 (stereo not drawn) | 110 ± 23
28 | Cc1cccc(Cn2ccc(NC(=O)c3ccc4c(c3)OCO4)n2)c1 | 75.3 ± 22
29 | Cc1nc2ccccn2c1C(=O)NCc1ccc(Cl)cc1 | 78.1 ± 14
30 | COc1cccc2c(C)nc(N=C(N)N)nc12 | 57.7 ± 22
31 | Clc1ccc(CCNc2cc(-c3ccccc3)nc3ncnn23)cc1 | 79.8 ± 10
32 | Cc1cc(OCC(=O)Nc2ccc(C(C)C)cc2)n(C)c(=O)c1C#N | 99.6 ± 7.3
33 | COc1ccc2nc(C)cc(OCC(=O)NCc3ccccc3)c2c1 | 91.7 ± 11
34 | CC(C)=CCC/C(C)=C\CNCCNC1C2CC3CC(C2)CC1C3 (stereo not drawn) | 0.0687 ± 0.12
35 | CCOC(=O)c1cc(-c2csc(Nc3c(C)cc(C)cc3C)n2)on1 | 91.3 ± 6
36 | O=C(c1cc2ccccc2o1)N1CCN(Cc2ccc3c(c2)OCO3)CC1 | 84.6 ± 20
37 | COc1cccc(OCC(=O)c2ccc(Br)cc2)c1 | 57.7 ± 50
38 | O=S(=O)(c1ccc(Cl)cc1)N1CCN(C(=S)NCc2ccco2)CC1 | 93.7 ± 22
